Reference: ChEMBL document CHEMBL1157539, “Thousands of chemical starting points for antimalarial lead identification” (Nature, 2010)

Tested on: Plasmodium falciparum
Assay: GSK_TCMDC: Inhibition of Plasmodium falciparum 3D7 in whole red blood cells, using parasite LDH activity as an index of growth. Test compounds present at 2uM
Format: functional

Row | SMILES | Inhibition [%]
1 | Cc1[nH]cnc1CSCCN/C(=N\C#N)NCCCCCCCCN/C(=N/C#N)NCCSCc1nc[nH]c1C | 81
2 | CCC(Cc1cnc2nc(N)nc(N)c2n1)c1ccc(C(=O)N[C@@H](CCC(=O)O)C(=O)O)cc1 (stereo partly drawn) [EDATREXATE] | 93
3 | CCCCNC(=O)[C@H](CC1CCCCC1)NC(=O)c1ccc(O)c(-c2cccc(C(F)(F)F)c2)c1 | 98
4 | O=C(O)C(F)(F)F.c1ccc(CCNCc2ccc(-c3cccc(-c4nc5ccccc5[nH]4)c3)cc2)nc1 | 100
5 | CCC(C)(C)c1ccc(N2C(N)=NC(N)=NC2(C)C)cc1.Cl | 91
6 | O=C(Nc1cccc(CN2CCN(C(=O)c3cccc(F)c3)CC2)c1)c1ccco1.O=C(O)C(F)(F)F | 88
7 | OC(CNCc1ccccc1OCc1ccccc1)c1cc(Br)cs1 (stereo not drawn) | 97
8 | Cl.c1ccc(COc2ccc(Nc3ncnc4ccc(-c5ccc(CN6CCSCC6)o5)cc34)cc2)cc1 | 94
9 | S=C(NCCCCCN1CCC(c2c[nH]c3ccccc23)CC1)Nc1cc(Cl)cc(Cl)c1 | 100
10 | O=C(C=Cc1ccc(Cl)c(Cl)c1)NCCCCCN1CCC(CCNS(=O)(=O)c2ccc(Br)cc2)CC1 | 91
11 | Cl.NC(=O)c1cnc2cc(-c3ccoc3)ccc2c1Nc1ccc(NC(=O)Nc2ccccc2Cl)cc1 | 100
12 | COc1cccc(NC(=O)c2cc(C(=O)Nc3cccc(OC)c3)cc([N+](=O)[O-])c2)c1 | 99
13 | CCOc1cc(C)ccc1NC1CCN(CCCCNC(=O)c2ccc(NC(=O)c3ccc(Cl)cc3)cc2)CC1 | 100
